Bioassay records: PubChem, several laboratories
PostGolgi yeast: growth inhibition of a yeast mutant, post-Golgi transport screen; post-Golgi transport phenotypic cell assay; inhibition, % at 10 µM; actives 0.9% (n = 98,000); AID 739;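 also: yeast cells grown in 1536-well plates; yeast grown about 18 h at 30C before absorbance read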
PostGolgi ctrl: growth of the yeast control strain, post-Golgi counter-screen; efflux-deficient yeast background strain, growth absorbance A615, 16 h; inhibition, % at 10 µM; AID 738; actives 5% (n = 98,000)
Measles CPE: protection of cells from measles virus. Measles virus-infected cells, CPE protection, absorbance. protection (pct of control), % at 4 µM. actives 1.5% (n = 140,000). AID 841; in the data active = protection mostly above about 24%, no sharp cut-off; inactive = mostly below about 26%
MT1-MMP txn act: activates MT1-MMP transcription; HT1080 MT1-MMP promoter luciferase reporter, luminescence, overnight; active compounds read high; activation factor at 10 µM; actives 0.16% (n = 86,000); AID 750;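 active = activation factor of at least 2 for MT1-MMP transcription at 10 µM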
* marks the source's active call; other numbers are inactive results; . = not tested or not shown. Compounds with a hit are over-represented: about 5.3% of the library has one in this group of screens. Rule as the data show it, unless noted: active = inhibition above about 30%; inactive = the rest.

SMILES	PostGolgi yeast	PostGolgi ctrl	Measles CPE	MT1-MMP txn act
Oc1ccccc1C=NCC(O)c1ccccc1 (centres undefined)	.	.	13.5	.
O=C1CC(C(=O)N(c2ccc(F)cc2)C(C(=O)NC2CCCC2)c2ccccn2)CS1 (centres undefined)	-12.4	0.8	1.2	1.3
COC(=O)CCN(C(C)=O)c1ccc(N)cc1	-7.1	40.1*	14.1	1.1
COc1ccc(N(CC(=O)Nc2cccc(C(C)=O)c2)S(C)(=O)=O)cc1OC	10.3	16.8	92.5*	1.1
CCOc1cc(S(=O)(=O)NC2CCCC2)ccc1Cl	-1.9	6.7	16.7	1.1
CCCNC(=O)c1cccc(C(F)(F)F)c1	2.8	5.3	26.5*	.
COc1ccc(C)cc1NC(=O)CSc1nnc(COc2ccc(Cl)cc2)n1Cc1ccco1	-2.8	40.0*	.	1.1
CCOc1ccc(C(=O)SC2=NCCS2)cc1	-5.2	-0.7	30.5*	0.9
Cc1ccc(NC(=O)CSc2nnc(-c3cccs3)n2Cc2ccco2)cc1	12.9	8.4	4.2	1.1
Cc1nnc(C)n1/N=C/c1ccccc1	-4.7	-1.2	2.5	1.1
O=C(O[C@@H]1OC2COC(=O)c3cc(O)c(O)c(O)c3-c3c(cc(O)c(O)c3O)C(=O)O[C@@H]([C@H]1O)[C@@H]2O)c1cc(O)c(O)c(O)c1	.	.	5.3	.
COCCCNC(=O)c1ccc2c(c1)OCO2	-4.9	-8.1	22.7	1.2
Cc1ccc2c(c1)cc(CN(Cc1ccco1)S(=O)(=O)c1ccccc1)c1nnnn12	-3.1	44.8*	7.9	1.2
CC(=O)c1ccc(NC(=O)C2Cc3ccccc3CN2C(=O)c2ccccc2)cc1 (centres undefined)	.	.	9.3	.
CCCCCCCCCCCCOC1OC(CO)C(O)C(O)C1NC(C)=O (centres undefined)	.	.	4.7	.
NS(=O)(=O)c1cccc(NC(=O)COC(=O)C2(c3cccc(F)c3)CCCC2)c1	.	.	23.9	.
CCCC(=O)Nc1ccc(NC(=O)Cc2ccccc2)cn1	-2.5	3.1	11.3	1.2
CC(C)(C)NS(=O)(=O)c1ccc(NS(C)(=O)=O)cc1	1.3	-0.1	45.0*	1
CSCCC(NC(=O)c1ccccc1)C(=O)NCc1ccco1 (centres undefined)	-7.4	37.7*	34.7	1
O=C(c1cccs1)N1CCN=C1SCc1cccnc1	6.0	31.5*	8.7	1.1
CCOC(=O)c1sc(NC(=O)Nc2ccc(Cl)cc2)cc1C	2.5	62.1*	5.3	.
COc1ccc(Cl)cc1C(=O)N(Cc1nc(-c2cccc(C)c2)no1)C(C)C	-12.3	37.1*	5.7	1.1
COc1ccc(NS(=O)(=O)c2cc(NC(=O)[C@@H](NC(=O)c3ccccc3)C(C)C)ccc2C)cc1	.	.	10.3	.
COc1ccc(S(=O)(=O)NNC(=O)c2cc3ccccc3o2)cc1	.	.	48.9	.
CCc1ccc(N(CC(=O)Nc2nc3ccc(C)cc3s2)S(=O)(=O)c2c(C)noc2C)cc1	2.4	32.5*	3.9	.
SMILES	PostGolgi yeast	PostGolgi ctrl	Measles CPE	MT1-MMP txn act
Cc1ccccc1Cc1c(C)nc2c(C(=O)NCc3ccco3)cnn2c1C	-13.6	42.4*	2.9	1
Cc1ccc(C(=O)Nc2ccccc2Oc2ccccc2)cc1[N+](=O)[O-]	-9.1	33.9*	6.3	.
O=C1C2C3C=CC(C3)C2C(=O)N1CNc1ccccc1 (centres undefined)	7.0	20.0	34.5	1.3
Oc1ccccc1CNc1cnc2ccccc2c1	.	.	3.0	2.1*
Cc1cc(C)c(-n2c(C)cc(/C=C3/NC(=O)NC3=O)c2C)c(C)c1	4.1	64.3*	7.2	1
COc1ccc(CCNC(=O)c2c(C)noc2C)cc1	9.5	3.3	12.4	0.9
CCOc1ccc(NC(=O)CSc2nnc(-c3ccccc3Cl)n2Cc2ccco2)cc1	7.5	35.2*	12.9	1.1
Cc1cc(NC(=O)CCN2C(=O)C3C4C=CC(C4)C3C2=O)c2ccccc2n1 (centres undefined)	-3.1	-3.4	45.4*	0.9
Cc1cccc(NCN2C(=O)C3C4C=CC(C4)C3C2=O)c1 (centres undefined)	21.3	33.2*	19.6	1.1
Nc1c2c(nc3sc4c(c13)CCCCC4)CCCCC2	.	.	48.5*	.
CCCNC(=O)[C@H](Cc1c[nH]c2ccccc12)NC(=O)c1ccccc1Cl	.	.	31.5*	.
COC(=O)C(CCCCNC(=O)OCc1ccccc1)NC(=O)CN (centres undefined)	32.1*	7.2	5.2	1.1
Cc1c(NC(=O)C2CCN(S(=O)(=O)c3ccc(Cl)cc3)CC2)c(=O)n(-c2ccccc2)n1C	1.4	11.1	62.3*	1.1
CCc1cc(OCCCSc2nc(C)cc(=O)[nH]2)ccc1Cl	11.7	13.5	12.7	1.1
C=CCN1C(c2ccccc2)=CS/C1=C(\C#N)c1nnc2n1CCCCC2	3.4	15.4	21.1	1
O=C(NC1=NCCS1)C1Cc2ccccc2CN1C(=O)c1ccccc1 (centres undefined)	-0.7	8.9	29.2*	1.4
COc1ccc(OC)c2c1sc(=NC(=O)C(C)(C)C)n2C	-7.8	18.6	8.8	1
COC(=O)CCN(C)CCC(=O)OC	-17.7	12.8	9.6	1.1
C=CCn1ncc(OC)c(Cl)c1=O	19.3	6.7	89.4*	.
COc1ccc(Cn2c(/C=C/c3ccccc3)nc3ccccc32)cc1	16.5	42.5*	9.5	.
O=C(OCCN(C1=NS(=O)(=O)c2ccccc21)c1ccccc1Cl)c1ccc(Cl)cc1	-2.8	13.0	4.5	1.1
COc1ccc2nc(NC(=O)CN(c3ccc(C)cc3)S(=O)(=O)c3c(C)nn(C)c3C)sc2c1	-3.6	49.7*	18.2	1.1
CCOC(=O)Cn1c(-c2cccnc2Cl)nc2cc(Cl)c(Cl)cc21	12.7	33.4*	4.7	.
Cc1cc(C(=O)NCCCN2CC(C)CC(C)C2)n(-c2ccccc2)n1 (centres undefined)	-10.4	6.4	4.5	.
Cc1onc(-c2ccccc2)c1C(=O)Nc1ccccc1N1CCOCC1	4.5	14.9	12.4	1
SMILES	PostGolgi yeast	PostGolgi ctrl	Measles CPE	MT1-MMP txn act
O=C(N/N=C\c1ccc(F)cc1)c1cc(OCC(F)(F)F)ccc1OCC(F)(F)F	2.6	-0.1	37.0*	.
CCCCc1nc(N2CCOCC2)c(C#N)c2c1CCCC2	4.8	24.6	55.6*	0.9
COCC(C)n1c(SCC(=O)N2CCc3ccccc3C2)nc2ccccc2c1=O (centres undefined)	.	.	7.6	.
C=CC[C@@H]1C=C[C@H](O/N=C/c2ccc(C(=O)N3[C@H](c4ccc(C)cc4)[C@@H](C)CC[C@H]3C(=O)OC)cc2)[C@@H](CO)O1	.	.	5.5	.
Cc1cc(C)nc(/N=C(/NC(=O)Nc2cccc(Cl)c2)Nc2ccccc2)n1	2.2	4.5	20.0	.
CCCCn1c(SCc2nc3ccccc3s2)nc2cc(S(N)(=O)=O)ccc21	-2.0	3.5	39.8*	1.1
O=C(O)COc1ccccc1C1C2C(=O)N(c3ccccc3)C(=O)C2ON1c1ccccc1 (centres undefined)	-0.3	-3.1	4.3	1.1
N#C/C(=C\c1c(N2CCCCCC2)nc2ccccn2c1=O)C(=O)NC1CCS(=O)(=O)C1 (centres undefined)	.	.	13.3	.
COc1ccc(N2CCN(c3ncnc4c3nnn4Cc3ccccc3Cl)CC2)cc1	.	.	15.9	1.2
CCCCn1c(SCC(=O)N2CCN(c3ccccc3)CC2)nc2ccsc2c1=O	3.4	42.6*	23.1	1.2
CSc1ccc(/C=C(\C#N)C(=O)Nc2cccc(C)c2)cc1	.	.	4.9	.
Cc1cc(C2C(C#N)=C(N)OC3=C2C(=O)CCC3)c(C)s1 (centres undefined)	8.6	15.2	6.0	.
O=C(NCc1ccco1)c1ccccc1Nc1ccc(F)cc1	-4.9	31.7*	4.3	1.2
